Experimental data from PubChem BioAssay (Tox21).
A number with no mark means an inactive call. Active and inactive are the calls of the source. The call rests on the fitted dose curve; in most records, active means well fitted inhibition curve with a large enough effect in the repeat runs (not every such curve was filed as active); inconclusive means weak or mixed curves; inactive means flat fitted curve, though single readings scatter.

The compounds below were run against Thyrotropin-releasing hormone receptor (Homo sapiens) (UniProt P34981) (assay: qHTS assay to identify small molecule antagonists of the thyrotropin-releasing hormone receptor (TRHR) signaling pathway (AID 1346877)). Conditions: TRHR-HEK293, TRH-induced calcium fluorescence, antagonist mode; series mostly up to 51.3 µM; activity, negative = inhibition: at the top concentration.
Chain of Thyrotropin-releasing hormone receptor (Homo sapiens) (P34981 whole entry, looked up): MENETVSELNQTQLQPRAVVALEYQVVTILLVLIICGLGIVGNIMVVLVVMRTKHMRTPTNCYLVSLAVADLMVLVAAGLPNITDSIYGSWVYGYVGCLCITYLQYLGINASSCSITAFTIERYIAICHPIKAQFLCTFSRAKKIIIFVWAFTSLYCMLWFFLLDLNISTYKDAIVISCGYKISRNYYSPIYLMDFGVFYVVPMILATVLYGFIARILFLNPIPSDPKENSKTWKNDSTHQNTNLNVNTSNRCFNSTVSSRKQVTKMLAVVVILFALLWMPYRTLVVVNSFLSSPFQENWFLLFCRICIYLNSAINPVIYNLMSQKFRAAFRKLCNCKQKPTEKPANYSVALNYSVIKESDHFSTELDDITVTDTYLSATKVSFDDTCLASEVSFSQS
Excerpt: National Center for Advancing Translational Sciences [NCATS]
NIH Chemical Genomics Center [NCGC]
U.S. Environmental Protection Agency [EPA]
National Institutes of Environmental Health Sciences [NIEHS]
National Toxicology Program [NTP]
U.S. Food and Drug Administration [FDA]
Thyrotropin-releasing hormone (TRH) receptor (TRHR) is a G-protein-coupled receptor which binds the tripeptide thyrotropin releasing hormone. TRHR is found in the brain and, when bound by TRH, acts (through phospholipase C) to increase intracellular inositol trisphosphate. It plays a crucial role in the anterior pituitary where it controls the synthesis and secretion of thyroid stimulating hormone and prolactin. The TRHR-Hek293 assay is a cell-based assay, and it has the potential to screen G protein-coupled receptors. A compound/drug can either activate (agonist) or suppress (antagonist) GPCRs that can be monitored by levels of intracellular calcium. In this assay, the Tox21 10K compound library was screened to identify potential TRHR antagonists.
Tox21 Assay Protocol Summary:
The TRHR-Hek293 cells were dispensed at 1500cells/4uL/well in 1536-well black-clear bottom plates using a Multidrop dispenser. After the assay plates were incubated at a 37 C/5% CO2 incubator for 18 hours, 4 uL of Dye-Loading Solution was added to each well. The plates were incubated at 37 C for 2 hours. For agonist mode, 23 nL of compounds dissolved in DMSO, positive controls or DMSO only was transferred to the assay plate by a pin tool. The fluorescence intensity in the plates was measured using FDSS 7000EX kinetic plate reader for 3 min at 1 sec intervals. For antagonist mode, 23 nL of compounds dissolved in DMSO, positive controls or DMSO only was transferred to the assay plate by a pin tool. After 5 min incubation at room temperature, 1 uL of TRH was added on the top of the cell/compound mixtures to achieve a final agonist concentration of 1 nM. The fluorescence intensity in the plates was measured using FDSS 7000EX kinetic plate reader for 3 min at 1 sec intervals. Each test compound was measured at 15 concentrations and in triplicates.
On the % scale 0 is the no-effect control and ±100 the full control effect; potency means the concentration at half of the fitted maximal effect.

Row | Structure (SMILES) | activity, negative = inhibition | Potency
1 | CNP(=O)(OC)Oc1ccc(C(C)(C)C)cc1Cl (stereo not given) | -6.49% | 
2 | CCOc1ccc(C(C)(C)COCc2cccc(Oc3ccccc3)c2)cc1 | -2.02% | 
3 | O=C1c2ccccc2C(=O)C1C(=O)C(c1ccccc1)c1ccccc1 | -7.21% [at 23.6 µM] | 
4 | Cc1ccc(N)cc1C | 0.95% | 
5 | C[C@@H]1CC[C@H]2[C@@H](C)C(=O)O[C@@H]3O[C@@]4(C)CC[C@@H]1[C@]32OO4 | 5.64% [at 23.6 µM] | 
6 | IC(I)=C(I)I |  | 1.2 µM (active)
7 | CCO[C@H]1O[C@@H]2OC3(C)CC[C@H]4[C@H](C)CC[C@@H]([C@H]1C)[C@@]24OO3 | -0.462% [at 23.6 µM] | 
8 | Cc1ccccc1C(=O)Nc1cccc(OC(C)C)c1 | 0.924% | 
9 | CCCCCCCCCCOC(=O)c1ccccc1C(=O)OCCCCCCCCCC | 0.127% | 
10 | O=C1NCN(c2ccccc2)C12CCN(CCCOc1ccc(F)cc1)CC2 |  | 6.58 µM (active)
11 | COc1nn(CSP(=S)(OC)OC)c(=O)s1 | -0.642% | 
12 | Oc1ccc(Cl)c(Cl)c1Cl | -2.75% | 
13 | CCOP(=S)(OCC)SCSCC | 2.31% | 
14 | N#C/C(N)=C(/N)C#N | 3.9% | 
15 | Cn1cc[n+](C)c1 (tested in a mixture with another compound) | -0.477% | 
16 | c1ccc(C2CC2)c(OCC2=NCCN2)c1 | 4.94% [at 23.6 µM] | 
17 | CCCCCC[N+](=O)[O-] | -2.54% | 
18 | CC(C)(Cl)[N+](=O)[O-] | 1.41% | 
19 | c1ccoc1 | 1.77% | 
20 | NCCCNCCCN | 0.85% | 

Row | Structure (SMILES) | activity, negative = inhibition | Potency
21 | CCCCC(O)(Cn1cncn1)c1ccc(Cl)cc1Cl (stereo not given) | -15.3% | 
22 | N#Cc1ccc(Cl)cc1 | 0.452% | 
23 | Brc1ccccc1 | -0.674% | 
24 | CC(=O)CCC(C)=O | 4.8% | 
25 | CCOP(=O)(OCC)O/C(=C/Cl)c1ccc(Cl)cc1Cl | -21.7% | 
26 | NNC(=O)c1cccnc1 | 0.534% | 
27 | O=C(CBr)OCc1ccccc1 | -2.61% | 
28 | COP(=O)(OC)O/C(=C/Cl)c1cc(Cl)c(Cl)cc1Cl | -18.5% | 
29 | CCOC(=O)[C@]1(c2ccccc2)Oc2ccccc2[C@@H]1N | 2.17% | 
30 | CCCCOC(=O)c1ccccc1C(=O)OCc1ccccc1 |  | inactive
31 | O=C(NCc1cccnc1)Nc1ccc([N+](=O)[O-])cc1 | -3.35% | 
32 | Nc1ccc([N+](=O)[O-])cc1[N+](=O)[O-] | 2.03% | 
33 | CC(O)(CS(=O)(=O)c1ccc(F)cc1)C(=O)Nc1ccc(C#N)c(C(F)(F)F)c1 (stereo not given) | -11.7% [at 23.6 µM] | 
34 | Cl/C=C\Cl | 10.4% | 
35 | N#CCC#N | 3.1% | 
36 | ClC=C(Cl)Cl | 2.86% | 
37 | CCOP(=S)(Oc1ccc([N+](=O)[O-])cc1)c1ccccc1 (stereo not given) | 0.851% | 
38 | O=[N+]([O-])c1ccc(F)c([N+](=O)[O-])c1 | -2.6% | 
39 | O=C(CBr)Nc1ccc(Cl)cc1C(=O)c1ccccc1F | -1.82% [at 23.6 µM] | 
40 | S=C=NCc1ccccc1 | 2.02% | 
